The list is not random: actives were taken first. Their share in the collection is about 3.5%.
BoNT-F LC inh = inhibitors of Botulinum neurotoxin F light chain protease; 360,000 tested, 0.22% active; inhibition, % at 10 µM; Multiplex microsphere protease cleavage assay, flow cytometry; in the data active = inhibition above about 35%, passing the limit was not always enough; inconclusive = no clear call, values can overlap the other calls; also: plate controls were buffer without enzyme for full effect and enzyme alone for no effect
BoNT A protease = inhibitors of Botulinum neurotoxin A light chain protease; multiplex microsphere protease substrate cleavage, flow cytometry; inhibition, % at 10 µM; 360,000 tested, 0.17% active; also: plate controls were buffer without enzyme for full effect and enzyme alone for no effect
Autofluor counter = counter-screen for toxin protease inhibitors: compound fluorescence. compound autofluorescence counterscreen, microsphere flow cytometry; active compounds read high. fluorescence intensity (no concentration beside the values). 360,000 tested, 3.1% active; in the data active = fluorescence intensity above about 16000; inconclusive = no clear call, values can overlap the other calls
Anthrax LF prot = inhibitors of Bacillus anthracis lethal factor protease; multiplex microsphere protease cleavage assay, LF; inhibition, % at 10 µM; 360,000 tested, 0.12% active; also: plate controls were buffer without enzyme for full effect and enzyme alone for no effect
Target sequence (P15917 whole entry, looked up): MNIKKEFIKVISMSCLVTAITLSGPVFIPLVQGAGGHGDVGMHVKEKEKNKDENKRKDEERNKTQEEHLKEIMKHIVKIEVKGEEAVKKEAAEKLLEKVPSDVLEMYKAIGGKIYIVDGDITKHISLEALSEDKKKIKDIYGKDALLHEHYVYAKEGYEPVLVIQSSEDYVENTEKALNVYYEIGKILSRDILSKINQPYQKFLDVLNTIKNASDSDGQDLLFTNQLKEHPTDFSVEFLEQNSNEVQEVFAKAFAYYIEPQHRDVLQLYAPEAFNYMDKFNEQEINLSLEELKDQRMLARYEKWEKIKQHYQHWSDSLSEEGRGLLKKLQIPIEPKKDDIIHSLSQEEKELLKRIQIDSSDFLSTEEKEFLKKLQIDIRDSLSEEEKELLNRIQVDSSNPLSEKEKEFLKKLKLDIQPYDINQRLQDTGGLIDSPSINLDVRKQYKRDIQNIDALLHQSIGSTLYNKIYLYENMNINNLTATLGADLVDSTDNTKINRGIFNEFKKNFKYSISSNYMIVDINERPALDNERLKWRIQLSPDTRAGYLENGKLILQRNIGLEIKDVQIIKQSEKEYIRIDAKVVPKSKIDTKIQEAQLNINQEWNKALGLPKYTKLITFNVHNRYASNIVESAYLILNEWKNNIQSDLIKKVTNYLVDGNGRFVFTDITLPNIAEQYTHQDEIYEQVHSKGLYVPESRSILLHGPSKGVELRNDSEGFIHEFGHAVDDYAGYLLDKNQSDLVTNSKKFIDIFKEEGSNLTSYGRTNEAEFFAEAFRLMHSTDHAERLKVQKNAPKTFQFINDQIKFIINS
Active calls of the source: *; ? = inconclusive. Rule as the data show it, unless noted: active = inhibition above about 30%; inconclusive = no clear call, values can overlap the other calls; inactive = below that.

SMILES | BoNT-F LC inh | BoNT A protease | Autofluor counter | Anthrax LF prot
CC(C)C(NC(=O)c1cccs1)c1nnc(SCC(=O)Nc2nccs2)n1C (stereo not drawn) | 5 | 4 | 21406* | -4
Cn1nnnc1SCCNCc1ccc(Cl)cc1 | -9 | ? | 17333* | -2
Cc1cccc(NC(=O)Cn2cccc2)c1 | -2 | -2 | 20306* | -2
Cc1cc(C(=O)N2CCN(c3ccccc3)CC2)c(C)o1 | -2 | -2 | 17012* | -1
Cn1c(=O)[nH]c(=O)c2c1nc(NCc1ccco1)n2Cc1ccccc1Cl | -3 | 0 | 3674 | -6
CC(=O)Nc1cccc(-c2ccnc3c2CC(C)(C(=O)Nc2cccc(C(C)=O)c2)O3)c1 (stereo not drawn) | -9 | 2 | 3818 | 5
O=C(CCN1C(=O)c2ccccc2C1=O)Nc1ccc(S(=O)(=O)N2CCOCC2)cc1 | -6 | -6 | 22292* | -2
Cc1ccccc1N(CC(=O)NCC1CCCO1)C(=O)CNS(=O)(=O)c1ccc(F)cc1 (stereo not drawn) | -32 | -2 | 3309 | -5
O=C(CSc1nnc(-c2ccccc2)o1)N1CCc2ccccc2C1 | -5 | 0 | 9441 | 1
O=C(Oc1cccc(N2C(=O)CCC2=O)c1)C1CC(=O)N(c2ccc(Br)cc2)C1 (stereo not drawn) | -7 | 2 | 6539 | 5
COc1ccc(C=NCCC2(O)CC(C)N(C)CC2C)cc1 (stereo not drawn) | 54* | 2 | 4478 | 3
O=C(COc1ccccc1CNCc1ccccc1)Nc1ccccc1 | -12 | ? | 24425* | -6
COc1cc(C(=O)OCCCOC(=O)c2cc(OC)c(OC)c(OC)c2)cc(OC)c1OC | 5 | -1 | 5918 | -1
Cc1onc(-c2ccccc2Cl)c1C(=O)N1CC(C)OC(C)C1 (stereo not drawn) | -3 | ? | 23411* | -6
COc1ccc(CCNC(=O)COC(=O)CSc2ccc(C(N)=O)cc2[N+](=O)[O-])cc1OC | 8 | -1 | 3921 | -4
COc1ccc(C(O)P(=O)(OCCC(C)C)c2ccc(N(C)C)cc2)cc1OC (stereo not drawn) | ? | -4 | 4733 | 29
COc1cccc(NC(=O)C2C3C=CC4(O3)C2C(=O)N(CCCN2CCCCC2)C4C(=O)NC2CCCCC2)c1 (stereo not drawn) | 0 | -3 | 4806 | -1
CC(C)(C)c1ccc(OCCOCCn2cnc3ccccc3c2=O)cc1 | -4 | 0 | 4574 | 1
Cc1ccc(S(=O)(=O)N2CCN(CC(=O)Nc3ccnn3C3CCCC3)CC2)cc1 | 0 | 1 | 6441 | -2
COC(=O)CCC(=O)N1CCCC(CO)(Cc2ccccc2F)C1 (stereo not drawn) | ? | -4 | 3155 | 12
Cc1ccc(-c2noc(CC(=O)c3ccc([N+](=O)[O-])cc3)n2)cc1 | 1 | 0 | 2730 | -3
Cc1ccc(Cn2c(=O)c3ccccc3n3c(SCC(=O)N4CCCCC4C)nnc23)cc1 (stereo not drawn) | 2 | ? | 19920* | 2
Cc1ccc(NC(=O)Cn2cccc2)cc1Cl | -2 | 0 | 9675 | -2
O=C1/C(=C/c2cccnc2)Oc2cc(OS(=O)(=O)c3ccc(Cl)cc3)ccc21 | 6 | 4 | 21029* | 2
Cc1ccc(S(=O)(=O)N2[C@H](C(C)C)[C@H]3[C@H]4C(=O)N(c5ccccc5)C(=O)[C@H]4CC(=O)[C@H]3[C@@H]2c2ccccc2)cc1 | -3 | 0 | 4254 | -7
SMILES | BoNT-F LC inh | BoNT A protease | Autofluor counter | Anthrax LF prot
CC(OC(=O)CNC(=O)c1ccc(Cl)cc1)C(=O)NC1CCCCC1C (stereo not drawn) | 15 | 2 | 4290 | -4
Cc1ccc(OCc2ccc(C(=O)Nc3cc(C)on3)o2)c([N+](=O)[O-])c1 | 2 | 7 | ? | 0
O=P(Nc1ccccc1)(Nc1ccccc1)Oc1ccc(Cl)cc1 | 0 | 0 | 23234* | -1
Oc1ccc(Cl)cc1C=Nc1ccccc1Br | -1 | 0 | 2081 | 1
Cc1cc(=O)oc2cc(OCC(=O)Nc3nnc(C(C)C)s3)ccc12 | -10 | -1 | 4895 | -2
CCOC(=O)CNC(=O)COc1coc(CN2CCN(c3ccccc3)CC2)cc1=O | -2 | 1 | 5349 | -2
COC(=O)c1ccc(-n2cncn2)c(F)c1 | -2 | ? | 23526* | -1
Cc1ccc(-c2cn3cccnc3n2)cc1NC(=O)c1ccc(Br)o1 | -6 | -3 | 17184* | -5
CCCc1cc(Nc2cccc(OC)c2)n2ncnc2n1 | 1 | 2 | 23259* | 2
CN(C)CCCNC1=CC(=O)OC12CCCCC2 | 4 | -2 | 3181 | -1
COc1cc(/C=C2/N=C(C3CCCCC3)OC2=O)cc(OC)c1OC | 1 | ? | 20975* | -4
Cc1cc(=O)oc2cc(OCC(=O)Nc3nnc(CC(C)C)s3)ccc12 | 35* | 0 | 4905 | 4
Brc1ccc(Oc2nnnn2-c2ccccc2)cc1 | 9 | -1 | 4232 | -1
Cc1nc(N)sc1-c1csc(Nc2ccc(Cl)cn2)n1 | 11 | 12 | 16519* | -5
Cc1ccc(-c2nnn(CC(=O)N(Cc3ccco3)C(C(=O)NC(C)(C)C)c3cccs3)n2)o1 (stereo not drawn) | 4 | 1 | 22756* | 1
CCN(CC)c1cc(C)c(C#N)c2nc3ccccc3n12 | ? | -8 | 4281 | -11
Cc1ccc(C(=O)/C=C/c2cn(CN3CCN(C)CC3)c3ccccc23)cc1 | -2 | 1 | 22519* | 1
O=C(CN1C(=O)/C(=C\C=C\c2ccccc2)SC1=S)Nc1ccc(F)cc1 | 18 | 34* | 2623 | 18
CCOc1cccc(-c2nnc3sc(-c4cccs4)nn23)c1 | 0 | -2 | 17165* | 1
CC(C)(C)NC(=O)CSc1nc2ccc(NC(=O)CSc3nnnn3Cc3ccccc3)cc2s1 | ? | 1 | 3772 | -8
Cc1cc(Nc2ccc3c(c2)OCCO3)n2ncnc2n1 | 3 | 1 | 22455* | -1
CCOC(=O)c1ccc(N=C(c2ccccc2)c2c(O)n(C)c(=O)n(C)c2=O)cc1 | ? | -3 | 3761 | 31*
C=CC(=O)N1c2ccccc2Sc2ccc(NC(=O)OCC)cc21 | 0 | 0 | 3047 | -1
CCOC(=O)c1cnn(-c2c(Cc3ccccc3)c(C)nc3c(-c4ccccc4)c(C)nn23)c1N | 4 | 4 | 22024* | 0
O=C(COc1ccc(S(=O)(=O)N2CCCC2)cc1Cl)NC1CC1 | 0 | -2 | 24369* | -3
SMILES | BoNT-F LC inh | BoNT A protease | Autofluor counter | Anthrax LF prot
CC(=O)c1ccc(S(=O)(=O)Nc2cc3c(cc2C(C)=O)OCO3)cc1 | -3 | -1 | 4547 | 1
O=C(Nc1cccc(Br)c1)c1ccn[nH]1 | -5 | -3 | 21776* | -4
Cc1ccccc1-n1nnnc1-c1ccccc1 | -2 | -3 | 23616* | -2
O=C(OCCc1ccccn1)c1cccc([N+](=O)[O-])c1 | 4 | 0 | 3771 | 6
O=C(CSc1nnc(-c2cc3ccccc3cc2O)n1Cc1ccco1)N1CCc2ccccc2C1 | -7 | 0 | 11125 | -1
CC(=O)N1CCN(Cc2nc3cc(NC(=O)C4CCCCC4)ccc3n2C)CC1 | -1 | ? | 20181* | 2
COc1cccc(CN2CCN(c3ncccn3)CC2)c1 | -3 | 0 | 22009* | -2
CC(CC(=O)OCC(=O)NCc1ccc(Cl)cc1)c1ccccc1 (stereo not drawn) | -4 | 0 | 3437 | -5
CCc1nnc2n1N=C(c1ccc(OC)cc1)CS2 | -10 | -3 | 17512* | -4
